Screens: PubChem, National Center for Advancing Translational Sciences (NCATS)
Sm TGR block: blocks Schistosoma mansoni thioredoxin glutathione reductase. Potency, µM (highest dose often 114 µM), without a hit: top-dose activity change, negative = inhibition, most hits filed as inhibitors. purified TGR, DTNB reduction, TNB absorbance 405 nm. Q962Y6. 360,000 tested, 3% active; further: nearly all actives have a fitted effect of over 60% in size
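TGR 20 nM + NADPH 100 uM (dispensed conc.), cpd preinc 15 min RT; start with NADPH (500 uM addition) then DTNB (15 mM addition). Kinetic TNB absorbance, 405 nm filter. Four-parameter Hill fit across titration.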
AmpC inh detg: inhibitors of E. coli AmpC beta-lactamase with detergent | P00811 | AID 485294 | 370,000 tested, 0.041% active | Potency, µM (titrated, usually from 114 µM), without a hit: at the highest dose activity change, negative = inhibition, most hits filed as inhibitors | AmpC hydrolysis of nitrocefin, absorbance 480 nm, 0.01% Triton;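 further: 0% = no-compound wells and -100% = no-enzyme wells; nearly all actives have a fitted effect of over 25% in size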
Target sequence (P00811 whole entry, looked up): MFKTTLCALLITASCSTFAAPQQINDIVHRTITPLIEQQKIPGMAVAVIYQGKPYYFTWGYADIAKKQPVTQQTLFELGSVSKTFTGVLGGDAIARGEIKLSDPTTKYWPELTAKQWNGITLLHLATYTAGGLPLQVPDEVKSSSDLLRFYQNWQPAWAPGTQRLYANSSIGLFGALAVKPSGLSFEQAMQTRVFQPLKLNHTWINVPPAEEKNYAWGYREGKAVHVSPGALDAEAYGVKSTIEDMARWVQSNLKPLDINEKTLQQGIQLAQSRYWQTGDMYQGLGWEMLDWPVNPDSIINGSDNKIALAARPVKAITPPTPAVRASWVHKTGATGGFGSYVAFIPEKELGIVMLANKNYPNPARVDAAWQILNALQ
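20 mM phosphate pH 7.0 + 0.01% (detergent screen) or 0.0001% Triton X-100; 5.3 nM AmpC reagent; cpd preinc 15 min RT; nitrocefin (800 uM stock) to start; A480 q20 s × 4 min; Activity was normalised to no-enzyme and no-compound control wells.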
AmpC no deterg: inhibitors of E. coli AmpC beta-lactamase without detergent; P00811; 330,000 tested, 0.52% active; AID 485341; Potency, µM (titrated, usually from 57.1 µM), for inactives: at the highest dose activity change, negative = inhibition, actives largely listed as inhibitors; AmpC nitrocefin hydrolysis, absorbance 480 nm, 0.0001% Triton;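 further: plate controls were no compound for no effect and no enzyme for full effect; nearly all actives have a fitted effect of over 20% in size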
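20 mM phosphate pH 7.0 + 0.01% (detergent screen) or 0.0001% Triton X-100; 5.3 nM AmpC reagent; cpd preinc 15 min RT; nitrocefin (800 uM stock) to start; A480 q20 s × 4 min; Activity was normalised to no-enzyme and no-compound control wells.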
An asterisk follows results filed as active; ? = inconclusive; · = not tested or not shown. The list is not random: actives were taken first. Their share in the collection is about 3.3%. The call rests on the fitted dose curve; in most records, active means well fitted curve in the direction sought with a large enough effect; inconclusive means small, poorly fitted or top-dose-only effect, or another doubt; inactive means no such curve, though single readings can be large; an effect the other way counts as inactive or inconclusive. Unless noted, on the % scale 0 is the no-effect control and ±100 the full control effect; potency means the concentration at half of the fitted maximal effect.

SMILES | Sm TGR block | AmpC inh detg | AmpC no deterg
COc1ccc(-n2c(=O)c3c(c4cc(OC)ccc4n3C)n(CC(=O)N3CCCC3)c2=O)cc1 | -9.2% | ? | ·
O=C(COC(=O)/C=C/c1ccco1)Nc1ncc(Cl)cc1Cl | 44.7µM* | -9.4% | -28.9%
CCOc1ccc(C(c2c(NC(=O)c3ccccc3)sc(C)c2C)N2CCN(C)CC2)cc1 (stereo not drawn) | -0.9% | 4.5% | 133.2%
O=C(CCCCn1c(=O)c2ccccc2n(CC(=O)Nc2cccc(F)c2)c1=O)NCc1ccccc1Cl | 17.1% | 20.2% | ·
CCOc1ccc(C(=O)NCc2ccncc2)cc1 | 14.0% | -17.7% | -18.3%
Cc1ccc(S(=O)(=O)NCCc2cn3nc(C)c(C)nc3n2)cc1C | -7.6% | 1.2% | -0.4%
Cc1ccc(/C=C/C(=O)NCc2ccc3c(c2)OCO3)o1 | 12.6µM* | ? | -12.2%
Cc1ccc(-n2ncc(C(=O)Nc3cc(Cl)cc(Cl)c3)c2C2CCNCC2)cc1C | 6.0% | 0.9% | 26.2%
COc1ccccc1-n1nc(-c2ccccc2)c2cnc3cc(C(F)(F)F)ccc3c21 | -2.7% | -0.3% | ·
CC(=O)N1CCN(c2ccc(Nc3ncnc4c3oc3ccccc34)cc2)CC1 | 0.0% | -9.5% | 103.7%
CCOc1ccccc1NC(=O)N1CCC(N2CCN(Cc3ccccc3)C(=O)C2=O)CC1 | 2.5% | 6.6% | ·
Cc1ccc(S(=O)(=O)Nc2cccnc2Oc2ccc(Cl)cc2)cc1 | 10.7% | 3.4% | -12.0%
CCOc1ccccc1NS(=O)(=O)c1cccs1 | 5.6% | -14.4% | -9.3%
COC(=O)c1scc(C)c1NC(=O)Cc1ccccc1 | -1.5% | ? | -9.3%
COc1ccc(NCc2cc3cc4c(cc3n(CC(=O)Nc3ccc(F)cc3)c2=O)OCCO4)cc1 | 1.5% | 11.3% | ·
CCOc1ccc(C(=O)c2cn(Cc3ccc(OC)cc3)c3cc(OC)c(OC)cc3c2=O)cc1 | 0.2% | 13.6% | ·
CCOC(=O)c1c(NC(=O)CSc2cn(CCNC(=O)c3c(F)cccc3F)c3ccccc23)sc2c1CCC2 | 0.4% | -8.4% | ·
Cc1ccc(/C=C/C(=O)NCc2ccccn2)o1 | 17.8µM* | -6.7% | -25.6%
O=C(/C=C/c1ccco1)Oc1cc(Br)cc(/C=N/NC(=O)c2ccccc2O)c1 | -6.2% | -11.3% | -32.3%
CCc1ccc(/C=C/C(=O)c2cc(Br)ccc(=O)c2O)cc1 | 0.0% | -7.4% | 28.2µM*
CN(C)c1ccc(NC(=O)CSCc2nc3c(nnn3Cc3ccc(F)cc3)c(=O)[nH]2)cc1 | 44.7µM* | -2.3% | -22.1%
O=C1c2sc3nc4c(c(=O)n3c2C(=O)N1c1ccccc1)CCC4 | 17.8µM* | -2.5% | -30.0%
CCc1ccc(N=c2c([N+](=O)[O-])nn(-c3ccc4c(c3)OCCO4)n2O)cc1 | 10µM* | 4.9% | -30.3%
COc1ccc(CNC(=O)CCC2N=C3c4ccccc4N=C(SCC(=O)NCCc4ccc(OC)c(OC)c4)N3C2=O)cc1 (stereo not drawn) | 10.3% | -4.6% | ·
CN1CCN(C(=O)/C=C/c2ccc([N+](=O)[O-])o2)CC1 | 17.8µM* | -1.1% | -11.3%
SMILES | Sm TGR block | AmpC inh detg | AmpC no deterg
Cc1ccc(NC(=O)c2ccc(F)c(S(=O)(=O)NCCc3ccccc3)c2)cc1F | 0.8% | 12.1% | ·
O=C(c1ccco1)N(CCC(c1ccccc1)c1ccco1)Cc1ccccc1 (stereo not drawn) | 50.1µM* | -8.7% | -38.1%
COc1ccc(S(=O)(=O)N2CCN(C(=O)C3COc4ccccc4O3)CC2)cc1 (stereo not drawn) | 17.8µM* | -0.4% | -25.6%
CC(C)COc1ccc(C(=O)OCCN2CCCCC2)cc1 | 5.5% | 2.8% | 7.0%
CCOc1ccc(CCNC(=O)CCc2cn(Cc3ccc(C)cc3)c3ccccc23)cc1 | 1.0% | -12.2% | ·
Cc1ccc(/C=C/C(=O)O)cc1S(=O)(=O)Nc1ccccc1C(=O)O | ? | -2.8% | -16.5%
O=C(CCNc1ccc(Cc2ccncc2)cc1)c1cccc([N+](=O)[O-])c1 | -2.5% | 1.6% | -26.4%
COc1ccc(-c2cc(C3CCNCC3)[nH]n2)cc1 | 44.7µM* | -3.2% | 32.2%
COc1ccc(C(C)=O)cc1COC(=O)CSCC(=O)Nc1ccc(C)cc1 | 35.5µM* | -12.5% | -17.2%
O=C(NCc1ccccc1)c1ccc2c(c1)sc1nc(-c3ccc(F)cc3)cn12 | 4.4% | 21.5% | ·
COc1ccc(OC)c(-c2noc(N3CCN(c4cc(C)ccc4C)CC3)n2)c1 | -2.3% | -4.4% | ·
Cc1nnc(SCc2nnc(-c3ccccc3Br)o2)n1-c1ccccc1 | -3.8% | ? | 5.62µM*
COC(=O)C1=C(C)N(Cc2ccco2)C(=O)N[C@H]1c1cccc(C(F)(F)F)c1 | ? | -6.9% | -4.8%
CCCC(=O)Nc1nnc(SCc2cc(=O)n3cccc(C)c3n2)s1 | 2.2% | 11.5% | ·
CN1C(=O)CC(N2CCC(c3nc4ccccc4[nH]3)CC2)C1=O (stereo not drawn) | 89.1µM* | ? | -16.0%
CCOc1cc(CN2CCN(c3cccc(C(F)(F)F)c3)CC2)ccc1OC | 0.0% | ? | 82.1%
Cc1cc(CN(C)C(=O)CC2C(=O)NCCN2Cc2c(F)cccc2Cl)n[nH]1 (stereo not drawn) | 39.8µM* | 11.7% | -3.4%
Cc1ccc(S(=O)(=O)c2c(Nc3ccc(C)c(C)c3)sc(C(=O)c3ccc4c(c3)OCO4)c2N)cc1 | -8.8% | ? | ·
O=C1C(Nc2ccccc2)=C(N2CCCCC2)C(=O)c2ccccc21 | 8.91µM* | -1.0% | -15.3%
Cc1cccc(NC(=O)C(c2ccccc2)N2Cc3ccccc3C2=O)c1C (stereo not drawn) | 4.2% | 17.1% | ·
COc1ccc(NC(=O)N(Cc2ccco2)C2CCN(C(C)=O)CC2)c(OC)c1 | -9.6% | 2.6% | ·
O=C(/C=C/c1ccco1)N(Cc1cccc(Br)c1)C1CCS(=O)(=O)C1 (stereo not drawn) | 3.16µM* | -6.1% | 39.9%
COc1ccc(NS(=O)(=O)c2ccc(NC(=S)NC(=O)c3cccnc3)cc2)nn1 | ? | 4.2% | -26.9%
CC(=O)c1ccc(NC(=O)COc2ccccc2-c2nc(-c3cccc(C)c3)no2)cc1 | -5.8% | -11.4% | ·
N#Cc1nc(-c2ccc(F)cc2)oc1NCc1cccc2c1OCO2 | -9.2% | -9.5% | -19.3%
SMILES | Sm TGR block | AmpC inh detg | AmpC no deterg
N#CC(C#N)=C1C=CC=CN1/C(=C\c1ccco1)C(=O)c1ccc(Br)cc1 | 2.24µM* | ? | -15.8%
C=C(C)c1cccc(C(C)(C)NC(=O)N2CCN(CC)CC2)c1 | 0.7% | 1.7% | -9.4%
CCn1c(SCC(=O)N2CCCCC2C)nnc1-c1ccco1 (stereo not drawn) | 44.7µM* | -2.6% | -10.1%
COC(=O)CCCC1=CC2=CC(=O)C(C)(OC(=O)c3cccs3)C(=O)C2=CN1Cc1ccco1 (stereo not drawn) | 35.5µM* | -6.4% | 60.1%
Cc1nn(-c2ccccc2)c(-n2cccc2)c1C(=O)N1CCN(c2ccccc2)CC1 | 2.7% | 12.2% | ·
CCCNC(=O)c1c(C)nn(-c2cccc(C)c2)c1-n1cccc1 | 2.1% | 4.3% | ·
